# Screening data as filed in PubChem BioAssay.
# The list is not random: actives were taken first. Their share in the collection is about 3.8%.
# CBFb RUNX1 block: qHTS Assay for Compounds Blocking the Interaction Between CBF-beta and RUNX1 for the Treatment of Acute Myeloid Leukemia; Runt-related transcription factor 1 (Homo sapiens) + Core-binding factor subunit beta …; AlphaScreen CBFb-His/RUNX1-biotin binding, biochemical; Potency, µM (highest dose often 59.8 µM), actives largely listed as inhibitors; 230,000 tested, under 10 active; AID 1477, 2009
#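 CBFb-His/RUNX1-biotin, 30 nM each, preincubated 20 min RT; compound 15 min RT; Ni + streptavidin beads 50 ng each, 90 min RT; AlphaScreen read.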
# KCNH2 3.1 inh: qHTS for Inhibitors of KCHN2 3.1: Mutant qHTS; AID 720553, 2013; activity change, % (tested at about 1.8 µM); Potassium voltage-gated channel subfamily H member 2, brain isoform KCNH2 3.1 (human); U2OS KCNH2 3.1, thallium flux FluxOr; active compounds read low; 340,000 compounds, 0.95% hits;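 active = maximum activity change below -70%; inconclusive = maximum activity change from -70% to -50%; inactive = maximum activity change above -50%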;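 note: thallium influx rate constant from kinetic fluorescence after stimulation buffer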
#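 FluxOr-based Tl+ influx in U2OS cells transduced with KCNH2 3.1 virus; rate constants normalized to DMSO controls.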
# PLK1 PBD inh: qHTS for Inhibitors of PLK1-PDB (polo-like kinase 1 - polo-box domain): Primary Screen | Serine/threonine-protein kinase PLK1 (Homo sapiens), P53350 | Plk1 PBD binding of FITC phosphopeptide, fluorescence polarization | Potency, µM, hits mostly inhibitors | 360,000 compounds, 2.8% hits; note: series mostly up to about 57 µM; nearly all actives have a fitted effect of over 65% in size
# VDR inhibitor: Inhibitors of the vitamin D receptor (VDR): qHTS. Vitamin D3 receptor (Homo sapiens), P11473. VDR-SRC2-3 peptide fluorescence polarization, 2 h. Potency, µM, hits mostly inhibitors. 400,000 compounds, 0.93% hits. AID 504847, 2011
# Target sequence (P11473 whole entry, looked up): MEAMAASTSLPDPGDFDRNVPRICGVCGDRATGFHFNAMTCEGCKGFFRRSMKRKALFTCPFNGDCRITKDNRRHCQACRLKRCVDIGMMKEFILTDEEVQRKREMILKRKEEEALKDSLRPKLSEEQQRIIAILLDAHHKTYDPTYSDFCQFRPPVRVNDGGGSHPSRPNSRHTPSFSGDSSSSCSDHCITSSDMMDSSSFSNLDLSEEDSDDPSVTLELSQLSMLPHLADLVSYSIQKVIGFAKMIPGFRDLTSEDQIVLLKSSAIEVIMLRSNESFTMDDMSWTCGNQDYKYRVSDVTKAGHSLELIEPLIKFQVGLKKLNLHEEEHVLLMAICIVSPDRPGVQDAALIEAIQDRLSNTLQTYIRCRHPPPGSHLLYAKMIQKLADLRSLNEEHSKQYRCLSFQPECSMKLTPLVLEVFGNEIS
#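 Two reagent solutions held at 4 deg C in the dark were dispensed, compounds pinned at 23 nl, and the mixture incubated 2 h at room temperature. Read-out: fluorescence polarization of VDR–SRC2-3 peptide binding.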
# hERG WT inh: qHTS for Inhibitors of KCHN2 3.1: Wildtype qHTS; 340,000 compounds, 0.37% hits; U2OS, BacMam KCNH2, thallium flux FluxOr; active compounds read low; Voltage-gated inwardly rectifying potassium channel KCNH2 (Homo sapiens), Q12809; AID 720551, 2013; activity change, % at 1.84 µM;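 active = maximum activity change below -70%; inconclusive = maximum activity change between -70% and -50%; inactive = maximum activity change above -50%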
#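 U2OS cells were transduced with wild-type KCNH2 virus (2.03 x 10^8 / mL) for 4 h at room temperature, then cultured overnight at 37 C. Thallium flux was read with FluxOr dye. Rate constants were normalized to DMSO controls.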
# MBNL1 CUG block: qHTS Assay for Inhibitors of MBNL1-poly(CUG) RNA binding | Muscleblind-like protein 1 (Homo sapiens), Q9NR56 | Potency, µM (doses to about 57.5 µM), hits mostly inhibitors | TR-FRET MBNL1-His/biotin-(CUG)12 binding, 665/545 ratio | 280,000 compounds, 0.036% hits; active = well fitted inhibition curve with a large enough effect in the signal ratio, with a control signal flat, not every such curve was filed as active; inconclusive = small, poorly fitted or top-dose-only effect, or effect the other way, or a change in a side signal; inactive = no such curve, though single readings can be large or run the other way; the % refers to the signal ratio
#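 Ratiometric TR-FRET (665 over 545 nm, excitation 340 nm) tracks disruption of MBNL1-His/biotin-(CUG)12 complex after 60 min at room temperature, with compounds at 92 nM to 58 uM final.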
# TbPYK confirm: qHTS of Trypanosoma Brucei Inhibitors: Confirmatory Assay for Cherry-picked Compounds | shares compounds with PLK1 PBD inh | recombinant TbPYK, Kinase-Glo ATP luminescence | Potency, µM (titrated, usually from 76.9 µM), hits mostly inhibitors | 890 compounds, 67% hits; note: nearly all actives have a fitted effect of over 70% in size
# TbPYK ADP-Glo: qHTS of Trypanosoma Brucei Inhibitors: Orthogonal Assay for Cherry-picked Compounds; shares compounds with PLK1 PBD inh; recombinant TbPYK, ADP-Glo luminescence, 60 min; Potency, µM (titrated, usually from 76.9 µM), hits mostly inhibitors; 890 compounds, 62% hits; AID 720584, 2013; note: nearly all actives have a fitted effect of over 75% in size
# Hits are given with their value; i = inactive; ? = inconclusive; nt = no result shown. Unless noted, calls come from the whole dose curve; as a rule, active = well fitted curve in the direction sought with a large enough effect; inconclusive = small, poorly fitted or top-dose-only effect, or another doubt; inactive = no such curve, though single readings can be large; an effect the other way counts as inactive or inconclusive.
SMILES,CBFb RUNX1 block,KCNH2 3.1 inh,PLK1 PBD inh,VDR inhibitor,hERG WT inh,MBNL1 CUG block,TbPYK confirm,TbPYK ADP-Glo
O=C(O)CCn1cnc2onc(-c3ccccc3Cl)c2c1=O,nt,nt,nt,i,nt,nt,nt,nt
Cc1cc(NS(=O)(=O)c2ccc(NC(=O)/C=C/c3ccc(C)o3)cc2)nc(C)n1,i,i,8.4µM,?,nt,i,7.9µM,11µM
Cc1ccc(C)c(CN2C(=O)CSc3ccc(C(=O)NCc4ccc(F)cc4)cc32)c1,nt,nt,nt,i,nt,nt,nt,nt
Cn1nnnc1SCSc1nnnn1C,i,i,i,i,i,i,nt,nt
CC(Oc1ccccc1F)C(=O)NNC(=O)CCS(=O)(=O)c1ccccc1Cl (stereo unspecified),nt,i,i,i,i,nt,nt,nt
CC1=C/C(=C(\c2cc(C)c(O)c(Br)c2)c2ccccc2S(=O)(=O)O)C=C(Br)C1=O,nt,i,i,i,i,?,12.6µM,i
Cc1ccc(S(=O)(=O)/N=C2/C=C(C3C(=O)CC(C)(C)CC3=O)C(=O)c3ccccc32)cc1,i,i,7.52µM,?,i,?,i,i
COC(=O)c1c(-c2ccc(C(C)(C)C)cc2)csc1NC(=O)C1C2CCC(O2)C1C(=O)O (stereo unspecified),i,i,2.7µM,45µM,i,i,4.5µM,14µM
O=S(=O)(Nc1cc(Sc2cccc3cccnc23)c(O)c2ccccc12)c1ccc(F)cc1,nt,i,1.5µM,22.4µM,i,?,1.41µM,2.24µM
COc1cc(N=c2ssnc2Cl)c(OC)cc1Cl,i,i,1.7µM,16µM,i,i,4.5µM,6.3µM
Cc1ccc(NC(=O)c2sccc2C)nc1,nt,i,i,i,i,i,?,i
Cc1ccc(NC(=O)C2CCCN(S(=O)(=O)c3cccc4cccnc34)C2)c(Br)c1 (stereo unspecified),nt,nt,nt,i,nt,nt,nt,nt
Fc1cccc(/C=N/Nc2nccnc2Cl)c1,nt,i,i,i,i,?,?,i
CN(C)c1ccc(-c2cc(C3C4C=CCCC4(C)C(=O)N3Cc3ccccc3)ccc2F)cc1 (stereo unspecified),?,nt,nt,i,nt,nt,nt,nt
Cc1ccc2c(c1)C(N1CCCC1=O)CC(c1ccco1)N2 (stereo unspecified),i,i,?,i,i,?,i,i
COC(=O)c1cc2sc(C)cc2n1CC(=O)Nc1ccc(C)cc1Cl,nt,nt,nt,i,nt,nt,nt,nt
COCCn1c(CCC(=O)Nc2ccc(C)c(Cl)c2)nc2cccnc21,nt,nt,nt,i,nt,nt,nt,nt
CC(=O)N1c2c(cc(Br)cc2S(=O)(=O)Nc2ccc(OC(F)(F)F)cc2)CC1C (stereo unspecified),nt,nt,nt,i,nt,nt,nt,nt
CCOC(=O)c1[nH]c2ccccc2c1NC(=O)c1ccc(C)c(C)c1,nt,nt,nt,i,nt,nt,nt,nt
CC(=O)Nc1ccc(S(=O)(=O)NNc2cccc(C)c2)cc1,nt,i,12µM,79µM,i,i,?,18µM
Cc1cc(O)c(-c2cc(O)c(C)cc2O)cc1O,i,i,4.74µM,25.1µM,i,i,31.6µM,11.2µM
COc1ccccc1-n1c(=S)[nH]c2c(sc(=S)n2-c2ccccc2)c1=O,i,i,i,i,i,?,31.6µM,17.8µM
O=C1C(=Cc2cccc(O)c2O)SC(=S)N1CCCN1CCOCC1,nt,i,5.32µM,nt,i,nt,4.47µM,2.24µM
COc1cc(/C=C2\C(=O)ON=C2c2ccccc2)cc(OC)c1OC,i,i,7.5µM,28µM,i,i,?,?
CCOc1ccc(S(=O)(=O)NCCC(=O)N2CCN(Cc3ccccc3)CC2)cc1,nt,i,i,i,i,nt,nt,nt
SMILES,CBFb RUNX1 block,KCNH2 3.1 inh,PLK1 PBD inh,VDR inhibitor,hERG WT inh,MBNL1 CUG block,TbPYK confirm,TbPYK ADP-Glo
CCOC(=O)c1cnc2ccc(OCC)cc2c1NCc1cccnc1,i,i,i,i,i,i,i,i
CCCCCCC(=O)N(O)C1CC(=O)N(c2ccc(F)cc2)C1=O (stereo unspecified),i,i,27µM,40µM,i,i,?,?
NC(=O)Cn1c(=O)n(Cc2ccco2)c(=O)c2c3c(sc21)CCCCC3,?,i,?,89µM,i,i,?,?
CCOc1ccccc1-n1nnc(-c2nsc(NC(=O)c3ccc(C)cc3)n2)c1C,nt,nt,nt,i,nt,nt,nt,nt
c1ccc2sc(SN3CCOCC3)nc2c1,i,i,21.2µM,?,i,i,28.2µM,35.5µM
CN=c1nc(-c2ccccc2)n(-c2ccccc2)s1,i,i,3µM,50µM,i,nt,0.89µM,1.8µM
O=S(=O)(O)c1cc(O)c(N=Nc2ccc(O)cc2O)c2ccccc12,nt,i,?,i,i,nt,11µM,?
COc1cccc(CNC(=O)c2cc3cc(C)ccc3n2C)c1,nt,nt,nt,i,nt,nt,nt,nt
Cc1ccc(CNC(=O)C2CCN(S(=O)(=O)c3c(C)noc3/C=C/c3cccs3)CC2)cc1,nt,nt,nt,i,nt,nt,nt,nt
CCOCCCNC(=O)C(c1ccc(C)cc1)N(Cc1ccc2c(c1)OCO2)C(=O)c1ccc(NC(C)=O)cc1 (stereo unspecified),nt,nt,nt,i,nt,nt,nt,nt
Cc1ncc(CN2CCC(CO)(Cc3ccccc3)CC2)s1,i,i,i,i,i,i,nt,nt
O=C(Cn1c(=O)n(Cc2ccco2)c(=O)c2c3c(sc21)CCCC3)Nc1ccccc1,i,i,?,i,i,i,nt,nt
N#C/C(=C\c1ccc(C(=O)O)cc1)c1ccccn1,i,i,i,i,i,nt,?,i
CC(=O)C1=C(C)NC(SCC(N)=O)=C(C#N)C1CC(C)C (stereo unspecified),i,i,i,79µM,i,i,7.1µM,8.9µM
COC1=C(OC)C(=O)C(Sc2ccc3ccccc3c2)=CC1=O,nt,i,0.752µM,8.91µM,i,nt,0.355µM,2.24µM
Cc1ccc2oc(C(=O)N(C)Cc3ccc(C)o3)c(C)c2c1,nt,i,?,?,i,i,16µM,28µM
CCc1ccc(N2CCn3c2nc2c3c(=O)n(CCc3ccccc3)c(=O)n2C)cc1,nt,nt,nt,i,nt,nt,nt,nt
COC(=O)/C(=N/Nc1ccccc1C)Sc1nnc(C(O)c2ccccc2)n1-c1ccccc1 (stereo unspecified),i,i,i,i,i,i,35.5µM,35.5µM
Cc1oc2c(C)c3oc(=O)c(CC(=O)N4CCCCC4)c(C)c3cc2c1C,nt,nt,nt,i,nt,nt,nt,nt
